Holding throughout (format): functional
Assay [1] addresses Solute carrier family 2, facilitated glucose transporter member 1 (Homo sapiens) (UniProt P11166). As to the kind of experiment: ST_JUDE_LEISH: Cytotoxicity at 2uM final concentration against transgenic Leishmania Mexicana promastigotes LmGLUT1 that are glucose transport deficient and complemented with the human glucose transporter GLUT1. Activity is measured by DNA content using SYBR green in vitro.

Assay [2] concerns the target Hexose transporter 1 (Plasmodium falciparum) (UniProt O97467). As to the kind of experiment: ST_JUDE_LEISH: Cytotoxicity at 2uM final concentration against transgenic Leishmania Mexicana promastigotes LmPfHT that are glucose transport deficient and complemented with the Plasmodium falciparum hexose transporter. Activity is measured by DNA content using SYBR green in vitro.

Assay [3] has as its target Glucose transporter (Leishmania mexicana) (UniProt O61059). As to the kind of experiment: ST_JUDE_LEISH: Cytotoxicity at 2uM final concentration against transgenic Leishmania Mexicana promastigotes LmGT2 that are glucose transport deficient and complemented with the L. Mexicana glucose transporter 2. Activity is measured by DNA content using SYBR green in vitro.

Several values for one entry are separate records, joined by “and”; a condition that tells them apart may be missing. Identical values can stand only once.

Solute carrier family 2, facilitated glucose transporter member 1 (Homo sapiens), sequence (P11166 whole entry): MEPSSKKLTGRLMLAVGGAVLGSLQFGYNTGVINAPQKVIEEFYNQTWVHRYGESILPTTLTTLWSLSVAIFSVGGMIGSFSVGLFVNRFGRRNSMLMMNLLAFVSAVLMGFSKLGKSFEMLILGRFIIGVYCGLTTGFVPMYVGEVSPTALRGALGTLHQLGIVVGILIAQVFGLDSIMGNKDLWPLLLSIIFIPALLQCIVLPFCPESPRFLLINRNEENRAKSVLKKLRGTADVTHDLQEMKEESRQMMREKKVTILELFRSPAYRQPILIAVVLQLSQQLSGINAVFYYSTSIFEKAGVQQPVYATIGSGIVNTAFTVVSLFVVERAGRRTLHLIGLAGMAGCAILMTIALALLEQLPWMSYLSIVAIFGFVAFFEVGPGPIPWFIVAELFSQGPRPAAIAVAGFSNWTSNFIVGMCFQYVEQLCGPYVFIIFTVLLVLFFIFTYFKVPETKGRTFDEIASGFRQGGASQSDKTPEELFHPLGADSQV

Regarding `Cc1noc(C)c1C(=O)N1CCCC(c2[nH]c3c(C)cccc3c2-c2ccncc2)C1` (centres undefined), the inhibition in assay [1] is 2.42%; in assay [2] it was 3%; in assay [3], 2%.
The matching figures for `O=C(Nc1ccc(Cl)cc1)Nc1cccc(-c2cc(CNCCc3ccccc3)oc2-c2ccncc2)c1`: 5.78%, 2.56% and 3.77%.
The matching figures for `CCCc1cc(Cc2cnc(N)nc2N)cc(CC)c1OC`: 6.06%, 4.59% and 2.29%.
As for `COC(=O)CCCCOc1cc(Cc2cnc(N)nc2N)cc(OC)c1OC`, the inhibition in assay [1] stood at 2.26%; in assay [2], 1.3%; in assay [3] it was 1.88%.
Consider `CCc1nc2c(cnn2CC)c(NC2CCOCC2)c1CNC(=O)N1CCOCC1`, for which the inhibition in assay [1] is 3.81%; in assay [2], -1.12%; in assay [3], -0.36%.
Regarding `O=C(Nc1ccc(O)c(-c2nc3ccccc3[nH]2)c1)c1ccc([N+](=O)[O-])cc1`, the inhibition is -2.13% in assay [1], -0.21% in assay [2] and 1.31% in assay [3].
`CCN(CC)S(=O)(=O)c1ccc(Cl)c(C(=O)Nc2ccc3nc(C)sc3c2)c1`: the inhibition was -2.24% in assay [1], -0.92% in assay [2] and -1.58% in assay [3].
Regarding `O[C@@H](c1cc(C(F)(F)F)nc2c(C(F)(F)F)cccc12)[C@H]1CCCCN1`, the inhibition in assay [1] is 13.6% and 1.21%; in assay [2], 8.31% and 0.88%; in assay [3], 7.19% and 1.05%.
For the compound `Cc1ncc([N+](=O)[O-])n1CCOC(=O)NC(NCC1COc2ccccc2O1)C(Cl)(Cl)Cl` (centres undefined), the inhibition in assay [1] was found to be 2.63%; in assay [2], 2.63%; in assay [3], 2.19%.
`COc1cccc(-c2ccc(O)c(CNCCc3cccc(F)c3)c2)n1`: the inhibition is -0.7% in assay [1], 3.14% in assay [2] and 2% in assay [3].
For the compound `COc1cc(CN2CCC(C(=O)Nc3ccc(-c4cccc(C)c4)cc3)CC2)ccc1O`, the inhibition in assay [1] is 8.11%; in assay [2], 7.03%; in assay [3], 4.91%.
Consider `COc1ccc(CNc2ncc(-c3ccsc3)c(-c3nccs3)n2)cc1OC`, for which the inhibition in assay [1] turned out to be 0.9%; in assay [2], 0.94%; in assay [3], 2.07%.
Take `CCCNCc1ccc(-c2ccc(CN(Cc3cnc(C)cn3)C(=O)CC#N)cc2)nc1`: the inhibition in assay [1] was 1.8%; in assay [2] it was 1.17%; in assay [3], -1.49%.

What is called inhibition is the relative decrease from the control value, in per cent.

The values above are taken from ChEMBL document CHEMBL3433997, “St. Jude Leishmania screening dataset” (2016).
